Experimental data as given in PubChem BioAssay (NCI).
Several values for one entry are separate records, joined by “and”; a condition that tells them apart may be missing. Equal entries are not always repeated. This is part of a sample that, as a whole, favours compounds with a hit. Of some 83,000 tested, about 20% had one in any assay.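 Cells were grown in 96-well plates and exposed to the test compound at a single concentration for 48 hours; results are reported as percent growth, with values below 10 considered active.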 Activity calls are given as the source filed them.

system: HL-60(TB) leukemia; assay: NCI-60 one-dose screen, 48 h (100 = growth as untreated, 0 = no growth, -100 = all killed); conditions: 10 µM unless noted

Row | SMILES | growth
1 | CN1CCC(c2ccccc2)(c2ccccc2)C(=O)C1 | 90.8% (inactive)
2 | O=c1c2cc(F)ccc2sc2c(N3CCCCC3)nc3ccccc3c12 | 102% (inactive)
3 | O=[N+]([O-])c1cnc(Sc2ccncn2)c([N+](=O)[O-])c1 | 11.3% (inactive)
4 | COc1ccc2oc3cc(NCCN(C)C)ccc3c(=O)c2c1 | 22% (inactive)
5 | O=C1NN(C(=O)c2ccc(Cl)cc2)C(c2ccccc2)=N/C1=C\c1ccc(F)cc1 | -3.45% (active)
6 | CCCC1=NNC(=O)C1 | 95.6% (inactive)
7 | NC(=S)c1csc(CCNC(=O)c2ccccc2)n1 | 89% (inactive)
8 | Cc1ccc(C2=Nc3c(N)ncnc3NC(c3ccc4c(c3)OCO4)C2)cc1 (stereo not given) | 33.2% (inactive)
9 | O=C(NC1C(O)OC(CO)C(O)C1O)NS(=O)(=O)c1ccc(Cl)cc1 (stereo not given) | 93.4% (inactive)
10 | COc1cc(NC(=O)CCSc2nc3ccccc3c(=O)n2CCc2ccccn2)cc(OC)c1OC | 99.1% (inactive)
11 | COc1cc(-c2nn(-c3ccc(NC(=O)NCCCNC(=O)c4ccccc4)cc3)cc2-c2ccncc2)ccc1Cl | -0.104% (active)
12 | Cc1c(C(=O)/C=C/c2csc3ccccc23)[n+](=O)c2ccccc2n1[O-] | 67.7% (inactive)
13 | CN1CNC(=O)NC1 | 85.5% (inactive) and 102% (inactive)
14 | Clc1cc(Cl)cc(N2N=C(c3cccc(Nc4ccncc4)c3)CC2c2ccc3c(c2)OCO3)c1 (stereo not given) | 8.01% (active)
15 | CN1CCN(Cn2nc(-c3cc(Cl)cc(Cl)c3Cl)n(/N=C/c3ccc(Cl)cc3)c2=S)CC1 | -38.6% (active)
16 | NC(N)=Nc1nc2ccccc2o1 | 124% (inactive)
17 | Cc1cc(/C=C\c2ccc3ccccc3[n+]2C)c(O)c2ncccc12 | -22.4% (active)
18 | COc1cccc(CCC2CCCN(c3cc(C)nc(N)n3)C2)c1 (stereo not given) | 1.26% (active)
19 | CCCC1(CN2c3ccccc3Sc3ccc(Cl)cc32)CCN(CC)C1 (stereo not given) | 31.8% (inactive)
20 | Nc1nc(Cl)c2ncn(Cc3cc4c(cc3I)OCO4)c2n1 | 52.3% (inactive)

Row | SMILES | growth
21 | Nc1c(C(=O)Nc2ccccc2Cl)sc2nc3c(cc12)C(O)CCC3 (stereo not given) | 0.926% (active)
22 | CCCCCCCCCCCCc1ccc([N+](CC)(CC)CC)cc1 | -10.9% (active)
23 | CNC(=O)c1ccccc1Nc1nc(Nc2ccc3c(c2OC)CCC[C@H](N2CCN(CCO)CC2)C3)ncc1Cl | -45.7% (active)
24 | O=C(c1cc(-c2ccc(Cl)cc2)nc2ccccc12)N1N=C(c2ccccc2)CC1c1cc(-c2ccccc2)nn1-c1ccccc1 (stereo not given) | 91.6% (inactive)
25 | CCOC(=O)c1cc(C(=O)c2cc(OC)c(OC)c(OC)c2)n2ccc(-c3ccncc3)cc12 | 65% (inactive)
26 | COc1ccc(C2C=C(c3ccc(Cl)c(Cl)c3)N=C3SC(C)=CN32)cc1OC (stereo not given) | 63.3% (inactive)
27 | CC1(C)CN(Cc2ccccc2)CCN1Cc1ccccc1 | 100% (inactive)
28 | Cn1cc(-c2csc(-c3c[nH]c4ccc(Br)cc34)n2)c2cnccc21 | -56.6% (active)
29 | CCOC(=O)c1c(/C=C/C(=O)O)nc2ccccc2c1/C=C/c1ccccc1 | 8.28% (active)
30 | ClC/C=C/CSc1ncnc2nc[nH]c12 | 97.9% (inactive) and 95.6% (inactive)
31 | CC(=O)NC(Cc1ccccc1)C(=O)Oc1ccc2ccccc2c1 (stereo not given) | 110% (inactive) and 83.4% (inactive)
32 | C[C@]12CC[C@@H]3c4ccc(O)cc4CC[C@H]3[C@@H]1C[C@H](O)[C@@H]2O | 112% (inactive)
33 | CC1=CC(=C(c2ccc(N)cc2)c2ccc(N)cc2)C=CC1=N | -13.5% (active) and 47.8% (inactive)
34 | COc1ccc(Nc2nc(SCC(C)C)nc(-c3ccc(F)cc3)c2C#N)cc1 | 38.4% (inactive)
35 | CCC(=O)OC1=C(C)SC2=NC(c3ccc(Cl)c(Cl)c3)=CC(c3cc(OC)c(OC)c(OC)c3)N21 (stereo not given) | 97.8% (inactive)
36 | COc1ccc(C(=O)c2no[n+]([O-])c2C(=O)c2ccc(OC)cc2)cc1 | -79.7% (active)
37 | C=CC[N+]1(CCO)CCN=C1CCCCCCCCCCCCC (stereo not given) | -31.8% (active)
38 | Cc1cccc(/C=C\C(=O)c2ccc(Cl)cc2)c1 | 90.1% (inactive) and 61.3% (inactive)
39 | CCN(CC)CC(=O)Nc1c(C)cc(C(=O)NN)cc1C | 65.2% (inactive)
40 | COc1ccc2cc(-c3ccc(NC(C)=O)c(=O)o3)ccc2c1 | 95.1% (inactive)
